In PubChem BioAssay (NCI) one finds growth data, which are given here for 40 compounds.

Compounds without any hit were thinned out: in the full panel of roughly 83,000, 20% have a hit.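 Activity criterion: percent growth below 10, measured after cells in 96-well plates were exposed to a single compound concentration for 48 hours.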 A number with no mark means an inactive call. Active and inactive are the calls of the source.

The assay has as its system HL-60(TB) leukemia. The assay is described as follows: NCI-60 one-dose screen, 48 h (100 = growth as untreated, 0 = no growth, -100 = all killed). Particulars: 10 µM unless noted.
As for `COC1=CC(c2ccc[nH]2)=N/C1=C\c1[nH]c(C)c(C(=O)CCCCC(=O)NC(C)(C)C)c1C`, the growth was 3.43% (active).

As for `COC(=O)c1c2c(c(C)[n+]([O-])c1C)C(=O)C(NCc1ccc(F)cc1)=CC2=O`, the growth is -51.5% (active).

Regarding `COc1cc(/C(=C2/O[C@@H]([C@H]3COC(C)(C)O3)[C@H]3OC(C)(C)O[C@@H]23)c2ccc3ccccc3c2)cc(OC)c1OC`, the growth is 59.2%.

Consider `Cn1cc(-c2nn3cc(-c4cccs4)nc3s2)c2cc(F)ccc21`, for which the growth was 3.45% (active).

For the compound `O=C(O)C(c1ccccc1)C(O)c1ccccc1` (stereo not given), the growth is 97.8%.

Regarding `Cc1nnc(N/N=C/c2ccc([N+](=O)[O-])o2)[nH]c1=O`, the growth was -34.8% (active).

Turning to `O=C1Nc2c(ccc(Cl)c2Cl)/C1=C\c1ccc(C(F)(F)F)cc1`, the growth was 51.8%.

For the compound `C=CCNC(=S)N/C=C(/C(=O)c1ccccc1)c1ccccc1`, the growth was 101%.

For `Cc1ccc(Cc2ccc(C)cc2)cc1`, the growth was 95.9%.

Consider `CCCCC1COc2cccc3c2N1C=C/C3=C\C(=O)N(C)c1ccccc1` (stereo not given), for which the growth is 9.39% (active).

As for `O=C1CC(c2cccc(F)c2)c2c(n[nH]c2-c2ccc(Cl)cc2)N1` (stereo not given), the growth was 97.3%.

Take `C#Cc1cccc(NC(=O)c2ccccc2NC(=O)C=C)c1`: the growth is 97.7% [8.25 µM].

Regarding `CC(=O)c1ccc(NC(=O)CSc2nnc(-c3cc(-c4ccc(Cl)cc4)nc4ccccc34)o2)cc1`, the growth was 91.3%.

With `COc1cc(CCC[P+](c2ccccc2)(c2ccccc2)c2ccccc2)c(OC)c(OC)c1OC`, the growth is 65.7%.

As for `COc1cc(-c2csc(NC(=O)c3cc(F)cc(C(F)(F)F)c3)n2)cc(OC)c1OC`, the growth is 14%.

As to `COc1cc(/C=C2\C=C(c3ccccc3)N(CCc3ccccc3)C2=O)cc(OC)c1OC`, the growth was 80.3%.

Consider `CC(=O)N1N=C(c2ccc(-n3ccc(C(F)(F)F)n3)c(F)c2)CC1c1ccc[nH]1` (stereo not given), for which the growth is 98.8%.

`CCN1CCN(Cc2ccc(NC(=O)c3nc4ccc5[nH]ncc5c4c4c3CCCC4)cc2C(F)(F)F)CC1`: the growth was -59% (active).

Turning to `CCOC(=O)C1=C(CC(O)c2ccc(OC)cc2OC)NC(=O)NC1c1ccccc1` (stereo not given), the growth was -33.9% (active).

`CCOC(=O)c1c(C)nc2c(c1N)CC(=O)N2CCc1ccccc1`: the growth was -3.38% (active).

Take `COc1cc2c(=O)n(CC3CCCCC3)c3c4cc[nH]c4ncc3c2cc1OC`: the growth is 42.9%.

Consider `COc1cc(F)c(/C=C/c2cc(/C=C/c3cc(OC)c(OC)cc3F)n(-c3cc(F)cc(F)c3)n2)cc1OC`, for which the growth is 87.6%.

As to `c1ccc(-c2nnc(Nc3ccc4c(c3)OCCO4)o2)c(NCc2ccncc2)c1`, the growth is 6.43% (active).

`CN1C(=O)N(C)C2C1NN=c1s/c(=C\c3ccc(F)cc3)c(=O)n12` (stereo not given): the growth was -22.4% (active).

As to `CCN(CCC#N)c1ccccc1`, the growth is 98.1%.

With `CC(=O)c1c[nH]c2ccc(-c3ccnc(Nc4ccc(NC(=O)c5cccc(F)c5)c(CN5CCOCC5)c4)n3)cc12`, the growth was -24.8% (active).

In the case of `Cc1ccc(-c2nc3c(c(-c4ccccc4)nn3-c3ccccc3)c(-c3ccc(O)cc3)c2C#N)cc1`, the growth was 33%.

For the compound `CCN(CC)CCNc1ccc(CO)c2oc3cc(Cl)ccc3c(=O)c12`, the growth is 111%.

As to `Cc1ccn2c3c(c(C(=O)O)c2c1)C(=O)c1ccccc1C3=O`, the growth was 73.2%.

With `CCOC(=O)CO`, the growth is 83.5%.

Turning to `CC[n+]1ccc(Nc2ccc(NC(=O)c3ccc(Nc4cc[n+](CC)c5ccc([N+](=O)[O-])cc45)cc3)cc2)cc1`, the growth was 66.9%.

As to `NS(=O)(=O)c1cnccc1Sc1ccncc1S(N)(=O)=O`, the growth is 82.5%.

As to `CCCC(=O)Oc1ccc(CC)cc1`, the growth was 97.6%.

For the compound `CN1CCC2(CC1)N=C(SCC(=O)Nc1cnc3ccccc3c1)C(c1ccc(Br)cc1)=N2`, the growth was -40.7% (active).

Take `O=C(c1ccc(Br)cc1)C(Br)C(c1ccc(Cl)cc1)C(c1ccccc1)[N+](=O)[O-]` (stereo not given): the growth was 99.3%.

Take `COc1ccc(C2=Nn3c(nnc3-c3ccc(Cl)cc3N)SC2)cc1`: the growth was 100%.

Consider `COc1ccc2[nH]c(-c3ccccc3)cc2c1`, for which the growth is 60.7%.

As to `CC1=C/C(=C(\c2cc(C)c(O)c(C(=O)O)c2)c2c(Cl)cccc2Cl)C=C(C(=O)O)C1=O`, the growth was 106%.

`CN1CCN(Cc2ccc(NC(=O)c3[nH]ncc3Nc3ccnc4ccsc34)cc2)CC1`: the growth was -17.8% (active).

Regarding `COc1cccc(C(=O)O)c1OC`, the growth was 106%.
